Reference: PubChem BioAssay
Activity calls are given as the source filed them. Rule as the data show it, unless noted: active = inhibition above about 33%; inactive = the rest.

How the values were obtained:
[1] = molecular target: Nuclear receptor coactivator 3 (Homo sapiens) (UniProt Q9Y6Q9); assay: NCOA3 GAL4-fusion reporter inhibition – cell-based, luminescence, quadruplicate, confirmation (AID 588792;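 active = mean inhibition over 43.08%, the solvent-only control mean plus 3 SD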;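 also: 0% = DMSO treated cells and 100% = gossypol at 36 µM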); conditions: HEK293 GAL4-SRC3 luciferase reporter, at 3.6 µM, hits give high values
Sequence of Nuclear receptor coactivator 3 (Homo sapiens) (Q9Y6Q9 whole entry, looked up, the tested form may be a part): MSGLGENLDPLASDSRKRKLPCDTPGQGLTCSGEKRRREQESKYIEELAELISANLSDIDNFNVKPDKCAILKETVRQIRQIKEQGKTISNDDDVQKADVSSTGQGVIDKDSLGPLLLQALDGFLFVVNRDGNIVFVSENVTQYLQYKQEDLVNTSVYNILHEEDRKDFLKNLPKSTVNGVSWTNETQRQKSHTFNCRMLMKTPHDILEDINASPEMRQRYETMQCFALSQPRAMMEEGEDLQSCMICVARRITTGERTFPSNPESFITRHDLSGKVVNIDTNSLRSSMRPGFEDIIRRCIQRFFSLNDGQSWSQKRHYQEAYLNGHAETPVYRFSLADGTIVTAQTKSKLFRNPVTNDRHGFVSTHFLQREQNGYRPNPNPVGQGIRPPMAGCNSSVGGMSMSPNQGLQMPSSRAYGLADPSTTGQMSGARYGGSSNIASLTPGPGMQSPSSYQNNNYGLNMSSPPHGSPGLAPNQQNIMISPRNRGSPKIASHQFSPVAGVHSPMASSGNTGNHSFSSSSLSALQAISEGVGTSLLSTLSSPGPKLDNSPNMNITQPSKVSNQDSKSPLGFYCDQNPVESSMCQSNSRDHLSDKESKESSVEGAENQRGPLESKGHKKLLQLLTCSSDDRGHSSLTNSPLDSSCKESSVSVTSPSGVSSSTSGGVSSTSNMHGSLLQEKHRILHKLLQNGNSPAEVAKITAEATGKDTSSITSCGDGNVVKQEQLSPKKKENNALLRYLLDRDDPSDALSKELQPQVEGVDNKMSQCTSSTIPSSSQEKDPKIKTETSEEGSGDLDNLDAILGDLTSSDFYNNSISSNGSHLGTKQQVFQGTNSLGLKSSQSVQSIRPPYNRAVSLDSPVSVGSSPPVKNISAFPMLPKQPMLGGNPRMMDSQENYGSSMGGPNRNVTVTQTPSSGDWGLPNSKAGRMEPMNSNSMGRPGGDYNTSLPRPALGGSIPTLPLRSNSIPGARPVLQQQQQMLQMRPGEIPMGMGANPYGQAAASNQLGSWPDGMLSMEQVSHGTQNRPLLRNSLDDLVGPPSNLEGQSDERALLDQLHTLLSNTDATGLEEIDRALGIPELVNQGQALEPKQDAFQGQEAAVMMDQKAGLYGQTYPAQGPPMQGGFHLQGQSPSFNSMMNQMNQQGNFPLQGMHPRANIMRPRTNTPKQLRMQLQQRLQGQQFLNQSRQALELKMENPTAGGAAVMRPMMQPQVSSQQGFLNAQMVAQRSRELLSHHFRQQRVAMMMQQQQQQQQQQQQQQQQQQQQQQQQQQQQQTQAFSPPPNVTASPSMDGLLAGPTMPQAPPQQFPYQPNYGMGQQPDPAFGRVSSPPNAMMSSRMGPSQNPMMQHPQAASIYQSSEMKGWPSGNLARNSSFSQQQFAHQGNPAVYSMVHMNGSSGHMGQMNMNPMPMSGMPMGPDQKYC

[2] = system: transactivating tegument protein VP16 (Human herpesvirus 1), Gal4-VP16 luciferase reporter; assay: repression of VP16-driven luciferase reporter – cell-based, luminescence, high throughput, counter-screen for SRC3 inhibitor project (AID 588794; in the data active = inhibition above about 30%); conditions: mammalian cells, at 3.6 µM, hits give high values
[3] = molecular target: Nuclear receptor coactivator 1 (Homo sapiens) (UniProt Q15788); assay: NCOA1 GAL4-fusion reporter inhibition – cell-based, luminescence, quadruplicate, confirmation (AID 588820;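 active = mean inhibition above 46.68%, the untreated control wells mean plus 3 SD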;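 also: 0% = DMSO wells and 100% = gossypol 36 µM treated wells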); conditions: HEK293 GAL4-SRC1 luciferase reporter, at 3.6 µM, hits give high values
Sequence of Nuclear receptor coactivator 1 (Homo sapiens) (Q15788 whole entry, looked up, the tested form may be a part): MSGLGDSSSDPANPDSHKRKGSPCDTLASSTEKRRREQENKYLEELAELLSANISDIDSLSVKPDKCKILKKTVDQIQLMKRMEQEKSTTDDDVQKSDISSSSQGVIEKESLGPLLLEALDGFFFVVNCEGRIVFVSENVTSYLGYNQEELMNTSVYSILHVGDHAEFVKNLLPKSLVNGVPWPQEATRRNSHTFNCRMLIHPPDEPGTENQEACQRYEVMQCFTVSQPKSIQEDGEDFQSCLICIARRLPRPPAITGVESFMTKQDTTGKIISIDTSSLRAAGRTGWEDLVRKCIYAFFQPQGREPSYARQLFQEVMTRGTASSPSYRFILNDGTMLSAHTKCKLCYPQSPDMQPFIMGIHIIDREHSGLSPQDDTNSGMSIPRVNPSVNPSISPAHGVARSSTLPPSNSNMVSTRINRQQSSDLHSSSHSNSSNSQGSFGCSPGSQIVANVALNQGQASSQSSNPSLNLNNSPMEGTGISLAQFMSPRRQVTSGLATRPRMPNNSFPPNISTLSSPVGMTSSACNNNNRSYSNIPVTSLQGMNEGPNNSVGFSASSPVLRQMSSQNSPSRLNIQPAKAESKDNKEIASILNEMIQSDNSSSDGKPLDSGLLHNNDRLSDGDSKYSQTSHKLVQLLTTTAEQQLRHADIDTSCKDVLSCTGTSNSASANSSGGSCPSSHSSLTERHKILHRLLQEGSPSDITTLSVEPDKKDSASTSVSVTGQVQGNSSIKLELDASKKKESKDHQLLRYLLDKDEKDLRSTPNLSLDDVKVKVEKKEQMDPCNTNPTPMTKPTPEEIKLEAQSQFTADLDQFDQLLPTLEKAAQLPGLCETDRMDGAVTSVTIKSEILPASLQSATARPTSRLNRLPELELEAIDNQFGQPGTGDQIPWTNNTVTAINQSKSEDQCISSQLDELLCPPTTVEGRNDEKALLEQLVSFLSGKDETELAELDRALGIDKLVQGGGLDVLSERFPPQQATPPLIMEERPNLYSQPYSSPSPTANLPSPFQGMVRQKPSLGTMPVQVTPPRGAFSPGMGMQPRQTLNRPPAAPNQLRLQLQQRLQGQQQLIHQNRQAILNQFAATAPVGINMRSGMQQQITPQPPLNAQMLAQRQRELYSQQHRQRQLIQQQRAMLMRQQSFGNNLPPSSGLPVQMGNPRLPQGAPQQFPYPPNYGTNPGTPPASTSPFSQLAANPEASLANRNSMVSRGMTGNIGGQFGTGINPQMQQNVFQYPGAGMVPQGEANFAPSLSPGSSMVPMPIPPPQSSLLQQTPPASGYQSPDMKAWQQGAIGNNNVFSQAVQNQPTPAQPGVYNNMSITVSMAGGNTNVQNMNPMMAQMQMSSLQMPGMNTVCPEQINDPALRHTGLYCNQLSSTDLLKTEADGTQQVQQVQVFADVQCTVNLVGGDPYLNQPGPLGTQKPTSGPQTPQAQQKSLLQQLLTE

[4] = repression of VP16-driven luciferase reporter – cell-based, luminescence, high throughput, counter-screen for SRC1 inhibitor project (AID 588824; in the data active = inhibition above about 25%); conditions: cell-based VP16 transactivation luciferase luminescence; at 3.6 µM; hits give high values
[5] = StAR promoter reporter inhibitors, counter-screen for LRH-1 inverse agonist project, cell-based, luminescence, high throughput (AID 651611; in the data active = inhibition above about 28%); conditions: StAR promoter luciferase reporter counterscreen, at 3.6 µM, hits give high values
[6] = molecular target: Nuclear receptor subfamily 5 group A member 2 (Homo sapiens) (UniProt O00482); assay: NR5A2 activity suppression in reporter cells – cell-based, luminescence, confirmation (AID 651613; in the data active = inhibition above about 42%;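 also: HEK293T cells co-transfected with LRH-1 and StAR promoter luciferase reporter; 0% = vehicle wells and 100% = parental cells lacking receptor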); conditions: cell-based LRH-1 luciferase reporter, inverse agonism; at 3.6 µM; hits give high values
[7] = molecular target: Steroidogenic factor 1 (Homo sapiens) (UniProt Q13285); assay: inverse agonism at SF1 nuclear receptor – cell-based, luminescence, high throughput, counter-screen for LRH-1 inverse agonist project (AID 651614; in the data active = inhibition above about 44%;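 also: cells cotransfected with StAR promoter reporter and SF1 expression vector; 0% = vehicle on cells with receptor and 100% = vehicle on cells lacking receptor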); conditions: cell-based SF1 luciferase reporter, at 3.6 µM, hits give high values
Sequence of Steroidogenic factor 1 (Homo sapiens) (Q13285 whole entry, looked up, the tested form may be a part): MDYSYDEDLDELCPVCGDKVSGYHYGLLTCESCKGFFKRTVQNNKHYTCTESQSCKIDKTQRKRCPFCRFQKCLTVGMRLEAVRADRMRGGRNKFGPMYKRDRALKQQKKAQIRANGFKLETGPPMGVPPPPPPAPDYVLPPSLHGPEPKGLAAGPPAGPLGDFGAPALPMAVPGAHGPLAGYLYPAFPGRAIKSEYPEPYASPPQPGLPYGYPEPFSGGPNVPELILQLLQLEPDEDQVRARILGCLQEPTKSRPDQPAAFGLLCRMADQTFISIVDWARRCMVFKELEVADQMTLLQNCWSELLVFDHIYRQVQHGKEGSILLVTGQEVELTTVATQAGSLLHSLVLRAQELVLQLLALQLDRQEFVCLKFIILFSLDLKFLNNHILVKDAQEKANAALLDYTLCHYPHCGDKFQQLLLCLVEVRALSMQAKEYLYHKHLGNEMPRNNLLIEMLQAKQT

[8] = compounds suppressing VP16-driven luciferase signal – cell-based, luminescence, high throughput, counter-screen for LRH-1 inverse agonist project (AID 651615); conditions: Gal4-VP16 luciferase reporter cells, at 3.6 µM, hits give high values
[9] = system: transactivating tegument protein VP16 (Human herpesvirus 1); assay: compounds suppressing VP16-driven luciferase signal – cell-based, luminescence, single concentration, counter-screen for SRC2 inhibitor project (AID 652007; in the data active = inhibition above about 36%); conditions: cell-based VP16 transactivation luciferase reporter, at 8.9 µM, hits give high values
[10] = molecular target: Nuclear receptor coactivator 2 (Homo sapiens) (UniProt Q15596); assay: inhibition of GAL4-SRC2 driven luciferase expression – cell-based, luminescence, HEK293, triplicate, confirmation (AID 652008;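 active = mean inhibition above 46.5%, the solvent-only control mean plus 3 SD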;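 also: 0% = DMSO-treated cells and 100% = Gossypol at 36 µM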); conditions: HEK293 GAL4-SRC2 luciferase reporter, at 8.9 µM, hits give high values
Sequence of Nuclear receptor coactivator 2 (Homo sapiens) (Q15596 whole entry, looked up, the tested form may be a part): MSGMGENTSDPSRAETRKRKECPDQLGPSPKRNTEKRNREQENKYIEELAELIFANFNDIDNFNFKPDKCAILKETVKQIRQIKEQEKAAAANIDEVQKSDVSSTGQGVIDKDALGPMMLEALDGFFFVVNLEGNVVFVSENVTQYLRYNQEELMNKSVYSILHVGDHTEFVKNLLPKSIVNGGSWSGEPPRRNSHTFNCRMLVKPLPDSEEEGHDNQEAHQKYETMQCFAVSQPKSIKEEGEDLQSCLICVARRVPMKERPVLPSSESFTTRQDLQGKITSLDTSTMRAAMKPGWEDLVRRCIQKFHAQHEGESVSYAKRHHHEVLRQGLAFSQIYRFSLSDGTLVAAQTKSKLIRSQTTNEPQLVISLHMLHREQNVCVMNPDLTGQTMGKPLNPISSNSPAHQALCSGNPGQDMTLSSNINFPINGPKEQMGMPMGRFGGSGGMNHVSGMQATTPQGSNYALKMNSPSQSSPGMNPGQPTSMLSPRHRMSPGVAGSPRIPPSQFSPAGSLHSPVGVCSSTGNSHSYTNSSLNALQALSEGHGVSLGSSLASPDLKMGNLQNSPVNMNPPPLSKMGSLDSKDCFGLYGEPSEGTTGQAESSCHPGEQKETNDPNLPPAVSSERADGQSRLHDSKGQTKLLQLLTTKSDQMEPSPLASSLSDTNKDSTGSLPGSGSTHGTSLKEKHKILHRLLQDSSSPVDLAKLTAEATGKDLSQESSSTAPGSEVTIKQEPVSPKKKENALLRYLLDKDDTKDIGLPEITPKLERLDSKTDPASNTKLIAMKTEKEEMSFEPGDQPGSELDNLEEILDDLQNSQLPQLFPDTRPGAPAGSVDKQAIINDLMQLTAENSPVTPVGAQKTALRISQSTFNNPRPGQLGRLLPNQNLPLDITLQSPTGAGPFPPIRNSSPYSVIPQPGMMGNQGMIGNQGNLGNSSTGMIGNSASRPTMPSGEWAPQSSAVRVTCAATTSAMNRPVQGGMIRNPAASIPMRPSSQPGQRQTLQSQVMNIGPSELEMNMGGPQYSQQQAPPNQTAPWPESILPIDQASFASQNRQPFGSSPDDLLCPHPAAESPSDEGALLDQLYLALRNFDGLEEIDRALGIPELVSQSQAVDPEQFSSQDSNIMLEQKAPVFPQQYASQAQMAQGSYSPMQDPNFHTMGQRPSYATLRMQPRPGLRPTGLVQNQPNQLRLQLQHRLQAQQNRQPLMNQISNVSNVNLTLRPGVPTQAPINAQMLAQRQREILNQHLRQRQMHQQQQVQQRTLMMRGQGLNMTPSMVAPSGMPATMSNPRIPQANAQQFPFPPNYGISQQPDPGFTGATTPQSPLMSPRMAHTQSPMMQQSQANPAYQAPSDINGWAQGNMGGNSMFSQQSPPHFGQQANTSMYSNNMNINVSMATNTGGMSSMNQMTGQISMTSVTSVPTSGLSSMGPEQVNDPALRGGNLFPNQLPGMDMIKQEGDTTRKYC

Measured: inhibition

CC1CC(C)(O)CC(C(O)CC2CC(=O)NC(=O)C2)C1=O (stereo not drawn)
active: [1] 96.7% | [2] 95.7% | [3] 89.7% | [4] 94.9% | [5] 96.2% | [6] 110% | [7] 98.5% | [8] 98.1%

CC(C)(C)c1cc(C=C(C#N)C#N)cc(C(C)(C)C)c1O
inactive: [3] 0.93%
active: [1] 64.3% | [2] 82.4% | [4] 81% | [5] 80.2% | [6] 102% | [7] 91.4% | [8] 88.2%

O=[N+]([O-])c1ccc(N(CCO)CCO)c2c1no[n+]2[O-]
active: [1] 52.6% | [5] 70.7% | [6] 76.2% | [7] 74.4% | [10] 56.3%
inactive: [2] 27.8% | [3] 29.1% | [4] 14.5% | [8] 28.9% | [9] 29.9%

CC[C@@H](O)C[C@H]1CCC[C@@]2(C[C@@H]3OC(=O)/C=C/[C@@](C)(O)[C@@H](O)[C@H](C)[C@@H](O)[C@H](OC4CCC(N(C)C)C(C)O4)[C@@H](O)[C@](C)(O)CCCCC/C=C/[C@@H]4CC(C)(C)O[C@@]4(O)C[C@H](O2)[C@H]3C)O1 (stereo partly drawn)
active: [1] 76.5% | [2] 85.9% | [3] 62.5% | [4] 85% | [5] 79.8% | [6] 105% | [7] 94% | [8] 87.9%

O=c1[nH]c2ccccc2n1C1CCN(C(c2cccc3ccccc23)c2nnnn2Cc2ccccc2)CC1 (stereo not drawn)
inactive: [1] 13.1% | [2] 8.16% | [3] -24.4% | [4] -4.89% | [6] 18.9% | [7] 28.4% | [8] 9.13%
active: [5] 53.6%

CC(=O)OC1CC(OC2C(O)CC(OC3C(O)CC(OC4CCC5(C)C(CCC6C5CC(O)C5(C)C(C7=CC(=O)OC7)CCC65O)C4)OC3C)OC2C)OC(C)C1OC1OC(CO)C(O)C(O)C1O (stereo not drawn)
active: [1] 97.8% | [2] 88.9% | [3] 73.8% | [4] 86.5% | [5] 95% | [6] 109% | [7] 97.9% | [8] 89.4% | [9] 64.3%
inactive: [10] 28.8%

O=c1[nH]c(O)c(N=Nc2ccc3c(c2)OCCO3)c(=O)[nH]1
inactive: [2] 25.7% | [3] 6.27% | [4] -1.38% | [5] 22.6% | [6] 9.98% | [7] 42.1% | [8] 9.89% | [9] 33.9%
active: [1] 53.3% | [10] 63.6%

CCC1(OC(=O)CN)C(=O)OCc2c1cc1n(c2=O)Cc2cc3ccccc3nc2-1 (stereo not drawn)
active: [1] 94.9% | [2] 82.8% | [3] 56.9% | [4] 77.3% | [5] 84% | [6] 103% | [7] 90.9% | [8] 82%

CC(=O)OC1C(=O)OCC23CCC4(C)OC4C2OC2CC(OC(=O)C=CC=CC(=O)OCCC1C)C3(C)C21CO1 (stereo not drawn)
active: [1] 98.1% | [2] 96.5% | [3] 96.7% | [4] 96.3% | [5] 96.8% | [6] 110% | [7] 98.6% | [8] 95.3%

CC1CC(C)CC(C)C(O)C(C#N)=CC=CCC(C2CCCC2C(=O)O)OC(=O)CC(O)C(C)C1 (stereo not drawn)
active: [1] 97.5% | [2] 95.6% | [3] 89.6% | [4] 94.4% | [5] 95.8% | [6] 110% | [7] 97.9% | [8] 98.7% | [9] 78.4% | [10] 78.7%

CCC(C)C(NC(=O)CCCNC(=O)CCC(=O)OC1O[C@H]2OC3(C)CC[C@H]4[C@H](C)CCC(C1C)C24OO3)C(=O)O (stereo partly drawn)
inactive: [3] 45%
active: [1] 52.4% | [2] 77.5% | [4] 76.4% | [5] 71.9% | [6] 101% | [7] 89.8% | [8] 82.9%

O=c1[nH]c2ccccc2n1C1CCN(C(c2cccc3ccccc23)c2nnnn2-c2ccc3c(c2)OCCO3)CC1 (stereo not drawn)
active: [5] 57.5% | [7] 44%
inactive: [1] 33.8% | [2] 12.5% | [3] -29.6% | [4] 10.9% | [6] 27.6% | [8] 27.7%

CCC(C)(O)C(=O)OC1C(=O)OC2CC3C(C)=CC(O)C(O)C3(C)C3C4(O)OCC23C1C(C)C4O (stereo not drawn)
active: [2] 65.8% | [4] 72% | [5] 79.5% | [6] 103% | [7] 92.4% | [8] 87%
inactive: [1] 38.8% | [3] 36.7%

C=CCn1c(O)c(C(C)=NCc2cc(OC)cc(OC)c2)c(=O)[nH]c1=O
inactive: [2] 28.2% | [3] 43% | [4] 24.5%
active: [1] 49.6% | [5] 42.4% | [6] 66.4% | [7] 57.7% | [8] 43.6%

CN(C)c1ccc(-[n+]2c(-c3ccccc3)cc(-c3ccccc3)cc2-c2ccccc2)cc1
active: [1] 84.6% | [2] 86.2% | [3] 52.3% | [4] 83.5% | [5] 79.2% | [6] 107% | [7] 91.6% | [8] 92%

CC[C@@]1(O)C(=O)OCc2c1cc1n(c2=O)Cc2cc3c(NC(=O)CN)cccc3nc2-1
inactive: [2] 9.37% | [4] -2.11% | [8] 9.93%
active: [1] 61.8% | [3] 55.3% | [5] 42.7% | [6] 70% | [7] 59.3%

CC1C(OC(=O)CCC(=O)NC(C)(C)CO)O[C@H]2OC3(C)CC[C@H]4[C@H](C)CCC1C24OO3 (stereo partly drawn)
active: [1] 55.9% | [2] 79.9% | [3] 51.9% | [4] 81.2% | [5] 76.2% | [6] 101% | [7] 91% | [8] 84%

C[C@H]1[C@@H](OS(=O)(=O)O)C[C@@H]2C[C@H]([C@@H](O)c3cc(=O)[nH]c(=O)[nH]3)NC3=NC[C@H]1N32
active: [1] 88.3% | [2] 71% | [3] 58% | [4] 70.5% | [5] 92.3% | [6] 107% | [7] 95.2% | [8] 76.8%

CC1=CC2OC3CC4OC(=O)C=CC=CC(C(C)O)OCC(O)C(C)CC(=O)OCC2(CC1O)C4(C)C31CO1 (stereo not drawn)
active: [1] 98.7% | [2] 98.2% | [3] 97.4% | [4] 97.9% | [5] 96.3% | [6] 108% | [7] 96% | [8] 97.5% | [9] 79.8% | [10] 70.1%

CC(=O)OC1(C)CC(C)C(=O)C(C(O)CC2CC(=O)NC(=O)C2)C1 (stereo not drawn)
active: [1] 98% | [2] 96.7% | [3] 93.5% | [4] 95.6% | [5] 94.8% | [6] 110% | [7] 97.5% | [8] 95.8% | [9] 80.1% | [10] 71.5%

CN(C)c1ccc(/C=C/C=C/c2sc3ccccc3[n+]2C)cc1
active: [2] 38.5% | [4] 30.4% | [5] 35.2% | [6] 54.1% | [7] 63% | [8] 56.9%
inactive: [1] 22.8% | [3] 27.4%

CC(C)c1oc(=O)cc2c1[C@@H](O)[C@H]1OC(=O)[C@@]3(C)CC[C@@H](O)[C@@]2(C)C13 (stereo partly drawn)
inactive: [1] 40.9% | [2] 7.55% | [3] -2.23% | [4] 10%
active: [5] 71.4% | [6] 86.2% | [7] 72.3% | [8] 53.6%

C=C1C(=O)O[C@@H]2C[C@@H](C)[C@@H]3C=CC(=O)[C@@]3(C)[C@@H](OC(=O)CC(=O)O[C@H]3[C@@H]4C(=C)C(=O)O[C@@H]4C[C@@H](C)[C@@H]4C=CC(=O)[C@]43C)[C@H]12
active: [1] 97.5% | [2] 96% | [3] 91.3% | [4] 95.7% | [5] 94.5% | [6] 106% | [7] 97.1% | [8] 94.5% | [9] 96% | [10] 99%

CC[n+]1c(-c2ccccc2)c2cc(N)ccc2c2ccc(N)cc21
inactive: [1] -43.8% | [3] 40.9%
active: [2] 52.4% | [4] 41.4% | [5] 68.7% | [6] 92.5% | [7] 77.7% | [8] 84.8%

CCOc1ccc(-c2cc(C)[n+](CCc3ccc(OC)c(OC)c3)c(-c3ccc(OCC)cc3)c2)cc1
active: [1] 53.6% | [2] 69.7% | [3] 60% | [4] 73.4% | [5] 70% | [6] 104% | [7] 92.3% | [8] 85.4%

COC(=O)C12OCC34C(CC5C(C)=C(O)C(=O)CC5(C)C3C(O)C1O)OC(=O)C(OC(=O)/C=C(\C)C(C)C)C24 (stereo not drawn)
active: [1] 99% | [2] 97.6% | [3] 98.1% | [4] 97.7% | [5] 96.7% | [6] 110% | [7] 98.9% | [8] 97.9%

O=C1NC2C(=CC(O)C(O)C2O)c2cc3c(cc21)OCO3 (stereo not drawn)
active: [1] 97.1% | [2] 96.6% | [3] 88.5% | [4] 96.3% | [5] 94% | [6] 109% | [7] 96.7% | [8] 95.6% | [9] 73.8% | [10] 76.2%

C[C@@H]1O[C@@H](O[C@H]2C[C@@H](O)[C@]3(CO)[C@@H]4C(CC[C@]3(O)C2)[C@@]2(O)CC[C@H](C3COC(=O)C3)[C@@]2(C)C[C@H]4O)[C@H](O)[C@H](O)[C@H]1O (stereo partly drawn)
active: [1] 87.8% | [2] 47.1% | [4] 54.1% | [5] 92% | [6] 100% | [7] 85.2% | [8] 56.4%
inactive: [3] 5.8%

Clc1ccc(C[n+]2c(-c3ccccc3)cc(-c3ccccc3)cc2-c2ccccc2)cc1
active: [1] 83.5% | [2] 66% | [3] 53.1% | [4] 73.6% | [5] 70.8% | [6] 110% | [7] 89.8% | [8] 94%
